Consider 8 molecules from PubChem BioAssay (NCATS).

Test [1] can be described thus: Cell Viability - NIH 3T3 (AID 541; active means well fitted curve in the direction sought with a large enough effect; an effect the other way counts as inactive or inconclusive;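 further: cells exposed to compound for 40 hours; plate controls were DMSO alone for no effect and tamoxifen positive control for full effect; nearly all actives have a fitted effect of over 25% in size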). As to conditions: NIH 3T3 cell viability, qHTS; activity change, negative = cytotoxicity: at 92.2 µM (top of the series). The procedure, abridged: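 Cells seeded at 1000/well, rested 5 hr at 37 °C, then dosed and incubated 40 hr at 37 °C. CellTiter-Glo added, 20 min room temperature, luminescence read. AC50 by Hill fit.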
(In general: qHTS replaces the single test concentration by a dilution series.)

In test [2] the target is Estrogen receptor (Homo sapiens) (UniProt P03372). Put plainly: qHTS assay for small molecule antagonists of estrogen receptor alpha signaling (AID 588513; active means well fitted curve in the direction sought with a large enough effect in the signal ratio, with a control signal flat, not every such curve was filed as active; the % refers to the signal ratio; further: on the % scale 0 is the no-effect control and ±100 the full control effect). The procedure, abridged:
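Cells were plated at 5000/well and incubated 4 h at 37 C. Compounds were added as 1:2 dilution series, duplicates. 17-beta-estradiol (0.5nM final) was added for 18 h before CCF4 detection.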

The target in test [3] is Bile acid receptor (Homo sapiens) (UniProt Q96RI1). Put plainly: qHTS assay for small molecule agonists of farnesoid X receptor signaling (AID 588527).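 Further: 0% = vehicle basal and 100% = reference agonist.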 The note with it: HEK293T FXR-UAS-bla, beta-lactamase ratio, 16 h; stronger effect = higher value. The method in brief:
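Read-out: beta-lactamase reporter fluorescence with CCF4 substrate in GeneBLAzer FXR-UAS-bla HEK293T cells, after 16 h compound exposure at 37 C. Response scaled between DMSO basal (0%) and chenodeoxycholic acid at 100 uM (100%).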

The target in test [4] is Peroxisome proliferator-activated receptor delta (Homo sapiens) (UniProt Q03181). Put plainly: qHTS assay for small molecule agonists of peroxisome proliferator-activated receptor delta signaling (AID 588534).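 Further: 0% = DMSO basal wells and 100% = positive control agonist at 10 µM.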 The procedure, abridged: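 Agonist-mode qHTS; reporter cells, 5 hrs 37 C pre-incubation; compound titration, 18 hrs 37 C; CCF4 dye, 2 hrs RT; fluorescence read. EC50/efficacy via Hill fit.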
Peroxisome proliferator-activated receptor delta (Homo sapiens), sequence (Q03181 whole entry, looked up): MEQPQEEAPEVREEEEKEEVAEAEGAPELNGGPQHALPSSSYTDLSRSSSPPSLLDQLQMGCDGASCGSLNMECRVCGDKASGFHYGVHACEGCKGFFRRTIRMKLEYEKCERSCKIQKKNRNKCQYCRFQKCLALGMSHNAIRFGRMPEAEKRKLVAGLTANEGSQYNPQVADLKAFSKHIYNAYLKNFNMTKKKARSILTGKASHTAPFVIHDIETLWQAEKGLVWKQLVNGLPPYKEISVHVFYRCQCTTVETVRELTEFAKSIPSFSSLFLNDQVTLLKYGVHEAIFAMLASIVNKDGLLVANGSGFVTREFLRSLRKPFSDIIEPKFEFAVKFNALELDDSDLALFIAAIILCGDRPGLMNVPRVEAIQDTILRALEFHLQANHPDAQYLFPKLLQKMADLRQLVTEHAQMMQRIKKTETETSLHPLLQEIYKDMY

A short description of test [5]: qHTS assay for small molecule antagonists of peroxisome proliferator-activated receptor delta signaling (AID 588535; active means well fitted inhibition curve with a large enough effect in the signal ratio, with a control signal flat, not every such curve was filed as active; the % refers to the signal ratio;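 on max response: cells co-treated with a PPAR-delta agonist as stimulator during compound exposure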). As to conditions: HEK293T PPARd-UAS-bla, beta-lactamase FRET ratio, 18 h; 460 nm channel. The method in brief:
(§1)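 Titrations were run on PPAR-delta-UAS-bla HEK293T cells in charcoal/dextran-stripped serum, incubated 18 h at 37 C. CCF4 fluorescence (460/530 nm) after 2 h RT; Hill equation yields IC50 and maximal response.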

The target in test [6] is Peroxisome proliferator-activated receptor delta (Homo sapiens) (UniProt Q03181). The test is described as above. The procedure, abridged:
as §1

The target in test [7] is Peroxisome proliferator-activated receptor gamma (Homo sapiens) (UniProt P37231). Put plainly: qHTS assay for small molecule agonists of peroxisome proliferator-activated receptor gamma signaling (AID 588536; active means well fitted curve in the direction sought with a large enough effect in the signal ratio, with a control signal flat, not every such curve was filed as active; the % refers to the signal ratio;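 further: 0% = DMSO basal wells and 100% = rosiglitazone at 2 µM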). The procedure, abridged:
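Beta-lactamase reporter read-out: CCF4 fluorescence (ex 405, em 460/530 nm) after 2 h at RT. HEK293 GeneBLAzer cells were treated for 16 h at 37 C. Hill fits gave EC50 and efficacy versus 2 uM rosiglitazone (100%) and DMSO (0%).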

Test [8] deals with Vitamin D3 receptor (Homo sapiens) (UniProt P11473). Put plainly: qHTS assay for small molecule agonists of vitamin D receptor signaling (AID 588543).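 Further: 0% = DMSO basal and 100% = reference agonist control.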 The procedure, abridged:
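qHTS in agonist mode: compound titrations stimulate a VDR-driven β-lactamase reporter in HEK293T cells over 16 h at 37 °C. Response normalized to 50 nM 1α,25-dihydroxyvitamin D3 = 100%, DMSO = 0%; Hill fitting gives EC50 and maximal response.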

In test [9] the target is Thyroid hormone receptor beta (Homo sapiens) (UniProt P10828). Put plainly: qHTS assay for small molecule antagonists of thyroid hormone receptor beta signaling (AID 588547; active means well fitted inhibition curve with a large enough effect in the signal ratio, with a control signal flat, not every such curve was filed as active; the % refers to the signal ratio;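 further: cells stimulated with 0.4 nM T3 agonist during compound exposure; on the % scale 0 is the no-effect control and ±100 the full control effect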). As to conditions: TR-UAS-bla HEK293, beta-lactamase ratio, antagonist mode, 18 h. The method in brief: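 Inhibition of T3-driven (0.4nM final) beta-lactamase reporter activity was measured over 0.59 nM to 92 uM compound after 18 h at 37 C. The cells were GripTite HEK293 TR-UAS-bla in charcoal/dextran-stripped serum, with CCF4 ratio read-out and IC50 from Hill fits.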
Thyroid hormone receptor beta (Homo sapiens), sequence (P10828 whole entry, looked up): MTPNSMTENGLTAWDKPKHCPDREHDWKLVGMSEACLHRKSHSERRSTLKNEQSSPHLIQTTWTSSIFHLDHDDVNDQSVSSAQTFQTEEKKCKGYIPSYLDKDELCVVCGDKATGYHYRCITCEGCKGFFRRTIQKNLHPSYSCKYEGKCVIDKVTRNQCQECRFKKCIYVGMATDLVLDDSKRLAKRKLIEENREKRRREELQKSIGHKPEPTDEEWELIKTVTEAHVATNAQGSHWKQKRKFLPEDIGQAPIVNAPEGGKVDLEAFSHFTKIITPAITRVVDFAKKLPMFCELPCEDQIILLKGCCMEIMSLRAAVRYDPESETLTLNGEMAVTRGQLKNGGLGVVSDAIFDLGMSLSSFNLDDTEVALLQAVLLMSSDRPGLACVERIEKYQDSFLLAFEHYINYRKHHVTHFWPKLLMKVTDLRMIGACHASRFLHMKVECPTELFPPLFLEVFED

Test [10] in a line: qHTS assay for small molecule activators of the nuclear factor-kappa B (NF-kB) signaling pathway (AID 651749; active means well fitted activation curve with a large enough effect in the signal ratio; the % refers to the signal ratio; further: % of control where 0% means no effect). As to conditions: NF-kB-bla ME-180 cells, beta-lactamase FRET ratio, 16 h; stronger effect = higher value. The method in brief:
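Activation measured after 16 hr compound treatment at 37C, 5% CO2, of 2,000 ME-180 cells/well stably expressing an NF-kB response element–driven beta-lactamase reporter, via FRET-disruption fluorescence.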

A short description of test [11]: qHTS assay for small molecule disruptors of the mitochondrial membrane potential - 5 hr assay (AID 651755). Further: on the % scale 0 is the no-effect control and ±100 the full control effect; nearly all actives have a fitted effect of over 40% in size. The method in brief:
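Membrane-potential dye readout: red aggregate (540 ex/590 em) versus green monomer (490 ex/535 em) fluorescence after 30 min dye loading, following 5 hr compound exposure at 37C of overnight-plated HepG2 cells.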

Test [12] concerns the target Tumor necrosis factor (Homo sapiens) (UniProt P01375). Put plainly: qHTS assay to identify small molecules that stimulate Tumor Necrosis Factor-alpha (TNF-alpha) secretion (AID 651757; active means well fitted curve in the direction sought with a large enough effect in the signal ratio; the % refers to the signal ratio; further: 0% is about no effect). The procedure, abridged:
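Human monocytic THP-1 cells are plated, treated with compound and held at 37 C for 17 hrs. Labeled anti-TNF-alpha antibody mixture is then added; after 3 hr at room temperature, TR-FRET signal reports secreted TNF-alpha.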

A short description of test [13]: qHTS assay to identify small molecules that stimulate interleukin-8 (IL-8) secretion (AID 651758; active means well fitted activation curve with a large enough effect in the signal ratio; the % refers to the signal ratio; further: 0% is about no effect). The method in brief: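 Secreted IL-8 measured homogeneously by TR-FRET (two labelled anti-IL-8 antibodies, 1-3 h at room temperature) after a 16 h, 37 C compound treatment of THP-1 cells at 2000 cells/well.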
Test [14] in a line: qHTS assay for environmental chemicals that activate the Aryl hydrocarbon Receptor (AhR) signaling pathway (AID 651777; active means well fitted curve in the direction sought with a large enough effect; an effect the other way counts as inactive or inconclusive; further: % of control where 0% means no effect; nearly all actives have a fitted effect of over 15% in size). The note with it: 1A2-DRE human hepatoma cells, luciferase, 24 h; activation: stronger effect = higher value. The method in brief:
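Quantitative HTS in stably transfected human liver-derived cells whose luciferase gene sits downstream of the CYP1A2 promoter and dioxin response element. After 24 hr exposure at 37 C, One-Glo luminescence was measured.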

Test [15] addresses Thyroid hormone receptor beta (Homo sapiens) (UniProt P10828). Put plainly: qHTS assay for small molecule agonists of thyroid hormone receptor beta signaling (AID 588545).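 Further: 0% = DMSO only and 100% = 10 nM T3.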 The method in brief:
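Beta-lactamase reporter activity under TR response element control is measured in HEK 293 cells after 18 hrs compound exposure. Signal is ratiometric CCF4 fluorescence, 460/530 nm.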

In test [16] the target is Nuclear receptor ROR-gamma (Homo sapiens) (UniProt P51449). Put plainly: qHTS assay for small molecule antagonists of the retinoid-related orphan receptor gamma (ROR-gamma) signaling pathway (AID 651802; active means well fitted curve in the direction sought with a large enough effect; an effect the other way counts as inactive or inconclusive;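 further: CHO cells with doxycycline-induced ROR-gamma expression; on the % scale 0 is the no-effect control and ±100 the full control effect; nearly all actives have a fitted effect of over 60% in size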). The method in brief:
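Steps: cells dispensed; compound or DMSO transferred by pin tool; doxycycline added to induce the ROR response element-driven luciferase; plates held 16hr at 37C; ONE-Glo added and luminescence measured.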

Test [17] in a line: qHTS assay for small molecule agonists of the antioxidant response element (ARE) signaling pathway measured by Nrf2-dependant transcriptional activity (AID 720636; active means well fitted curve in the direction sought with a large enough effect in the repeat runs; an effect the other way counts as inactive or inconclusive; further: % of control where 0% means no effect). The procedure, abridged:
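Quantitative HTS format in HepG2 cells stably expressing an ARE-luciferase reporter; 16 hr compound treatment at 37 C, luciferase signal detected with ONE-Glo.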

Test [18] deals with Glucocorticoid receptor (Homo sapiens) (UniProt P04150). Put plainly: qHTS assay for small molecule agonists of glucocorticoid receptor signaling (AID 588532; active means well fitted curve in the direction sought with a large enough effect in the signal ratio, with a control signal flat; the % refers to the signal ratio;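 further: 100% = dexamethasone at 0.1 µM and 0% = DMSO only wells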). As to conditions: HeLa MMTV-bla, beta-lactamase ratio, agonist, 18 h; stronger effect = higher value; percent of dexamethasone control, DMSO zero. The method in brief:
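Agonist-mode qHTS: GRE-driven beta-lactamase in HeLa cells exposed 18 h to titrated compounds (up to 92 uM), then CCF4 ratio read after 2 h at RT; Hill-fitted EC50, efficacy relative to 0.1 uM dexamethasone.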

Test [19] shares this target. Put plainly: qHTS assay for small molecule antagonists of glucocorticoid receptor signaling (AID 588533; active means well fitted inhibition curve with a large enough effect in the signal ratio, with a control signal flat, not every such curve was filed as active; the % refers to the signal ratio;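 further: cells stimulated with 2 nM dexamethasone as agonist; on the % scale 0 is the no-effect control and ±100 the full control effect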). The procedure, abridged: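 Antagonist-mode qHTS: compound titrations added to GRE-bla HeLa cells, then dexamethasone 2 nM final; 18 h, 37 C. CCF4 FRET fluorescence normalized to dexamethasone and DMSO; IC50 from Hill fit.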
In test [20] the target is Peroxisome proliferator-activated receptor gamma (Homo sapiens) (UniProt P37231). Put plainly: qHTS assay for small molecule antagonists of peroxisome proliferator-activated receptor gamma signaling (AID 588537; active means well fitted inhibition curve with a large enough effect in the signal ratio, with a control signal flat, not every such curve was filed as active; the % refers to the signal ratio;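 further: reporter cells co-stimulated with 50 nM rosiglitazone agonist during compound treatment; % of control where 0% means no effect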). The method in brief:
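Antagonist-mode β-lactamase reporter screen run as a titration series. HEK293 PPARγ-UAS-bla cells are stimulated with rosiglitazone (50 nM final) for 16 h, then CCF4 is read at 460/530 nm. Data are scaled between DMSO and rosiglitazone and fitted to the Hill equation.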

The structures appear in SMILES notation. “And” between values parts separate entries of the source, which are not always exact repeats. Identical values can stand only once. Results filed as inconclusive are left out. The source made the active and inactive calls. Unless noted, the call rests on the fitted dose curve.

Bile acid receptor (Homo sapiens), sequence (Q96RI1 whole entry, looked up): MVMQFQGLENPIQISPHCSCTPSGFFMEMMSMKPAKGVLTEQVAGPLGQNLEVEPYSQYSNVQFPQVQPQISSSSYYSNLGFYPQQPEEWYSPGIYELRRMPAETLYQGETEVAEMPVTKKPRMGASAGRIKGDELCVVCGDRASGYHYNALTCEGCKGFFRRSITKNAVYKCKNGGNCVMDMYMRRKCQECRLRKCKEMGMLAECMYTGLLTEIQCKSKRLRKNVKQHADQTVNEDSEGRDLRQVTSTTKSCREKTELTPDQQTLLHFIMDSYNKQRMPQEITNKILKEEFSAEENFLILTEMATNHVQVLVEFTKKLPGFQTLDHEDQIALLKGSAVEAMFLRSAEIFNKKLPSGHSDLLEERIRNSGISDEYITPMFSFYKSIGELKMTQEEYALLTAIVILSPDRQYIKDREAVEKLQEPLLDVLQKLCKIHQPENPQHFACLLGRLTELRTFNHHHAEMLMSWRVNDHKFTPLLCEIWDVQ
Tumor necrosis factor (Homo sapiens), sequence (P01375 whole entry, looked up): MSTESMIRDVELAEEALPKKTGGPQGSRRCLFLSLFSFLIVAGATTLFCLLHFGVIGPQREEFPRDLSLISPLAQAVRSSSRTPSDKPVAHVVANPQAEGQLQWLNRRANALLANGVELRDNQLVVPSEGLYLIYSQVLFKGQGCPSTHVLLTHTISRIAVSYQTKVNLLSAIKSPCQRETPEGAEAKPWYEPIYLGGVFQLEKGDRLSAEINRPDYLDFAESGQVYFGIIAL
Vitamin D3 receptor (Homo sapiens), sequence (P11473 whole entry, looked up): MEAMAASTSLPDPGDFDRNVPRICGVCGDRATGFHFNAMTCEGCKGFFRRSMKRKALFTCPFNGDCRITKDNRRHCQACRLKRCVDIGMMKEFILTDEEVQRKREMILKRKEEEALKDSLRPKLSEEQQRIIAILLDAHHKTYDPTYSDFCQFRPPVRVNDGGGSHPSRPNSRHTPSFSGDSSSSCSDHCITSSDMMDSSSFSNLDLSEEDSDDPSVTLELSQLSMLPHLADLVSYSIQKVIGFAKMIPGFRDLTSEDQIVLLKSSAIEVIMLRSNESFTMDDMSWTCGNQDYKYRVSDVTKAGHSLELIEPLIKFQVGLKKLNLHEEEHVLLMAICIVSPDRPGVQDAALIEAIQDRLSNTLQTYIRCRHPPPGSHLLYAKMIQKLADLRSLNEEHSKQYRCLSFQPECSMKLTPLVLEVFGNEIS
Glucocorticoid receptor (Homo sapiens), sequence (P04150 whole entry, looked up): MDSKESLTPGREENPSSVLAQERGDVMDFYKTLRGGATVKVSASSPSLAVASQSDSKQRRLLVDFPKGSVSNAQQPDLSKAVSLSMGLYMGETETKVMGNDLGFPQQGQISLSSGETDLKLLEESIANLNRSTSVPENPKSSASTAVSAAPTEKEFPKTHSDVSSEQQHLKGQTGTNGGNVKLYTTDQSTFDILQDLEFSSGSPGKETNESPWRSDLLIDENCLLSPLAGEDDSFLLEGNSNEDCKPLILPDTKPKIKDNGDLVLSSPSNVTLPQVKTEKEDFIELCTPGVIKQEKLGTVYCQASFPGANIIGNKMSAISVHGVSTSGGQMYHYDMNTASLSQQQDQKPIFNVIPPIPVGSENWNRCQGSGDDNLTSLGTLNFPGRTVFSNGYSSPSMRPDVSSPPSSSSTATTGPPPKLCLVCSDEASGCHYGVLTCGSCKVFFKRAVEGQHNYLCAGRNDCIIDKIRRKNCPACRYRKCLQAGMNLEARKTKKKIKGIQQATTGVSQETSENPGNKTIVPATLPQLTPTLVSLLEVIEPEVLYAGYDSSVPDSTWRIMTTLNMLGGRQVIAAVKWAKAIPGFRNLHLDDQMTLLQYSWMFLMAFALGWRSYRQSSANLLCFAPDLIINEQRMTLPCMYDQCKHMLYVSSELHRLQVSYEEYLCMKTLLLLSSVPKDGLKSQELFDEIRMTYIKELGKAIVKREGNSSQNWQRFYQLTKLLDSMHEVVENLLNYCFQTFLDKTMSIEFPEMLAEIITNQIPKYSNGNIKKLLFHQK
Nuclear receptor ROR-gamma (Homo sapiens), sequence (P51449 whole entry, looked up): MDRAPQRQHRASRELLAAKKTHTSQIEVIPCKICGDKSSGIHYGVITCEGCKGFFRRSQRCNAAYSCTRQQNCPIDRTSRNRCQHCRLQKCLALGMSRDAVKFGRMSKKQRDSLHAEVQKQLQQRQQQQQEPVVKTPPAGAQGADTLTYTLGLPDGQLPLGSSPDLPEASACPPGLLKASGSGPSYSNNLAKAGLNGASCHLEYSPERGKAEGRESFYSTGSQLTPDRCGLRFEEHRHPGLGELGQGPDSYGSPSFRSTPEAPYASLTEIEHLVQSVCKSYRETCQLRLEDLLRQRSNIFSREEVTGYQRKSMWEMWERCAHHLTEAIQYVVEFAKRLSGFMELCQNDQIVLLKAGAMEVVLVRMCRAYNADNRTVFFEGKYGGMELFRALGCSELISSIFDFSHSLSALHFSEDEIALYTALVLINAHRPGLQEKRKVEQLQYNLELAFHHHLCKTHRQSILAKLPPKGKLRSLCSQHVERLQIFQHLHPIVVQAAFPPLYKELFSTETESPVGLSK
Estrogen receptor (Homo sapiens), sequence (P03372 whole entry, looked up): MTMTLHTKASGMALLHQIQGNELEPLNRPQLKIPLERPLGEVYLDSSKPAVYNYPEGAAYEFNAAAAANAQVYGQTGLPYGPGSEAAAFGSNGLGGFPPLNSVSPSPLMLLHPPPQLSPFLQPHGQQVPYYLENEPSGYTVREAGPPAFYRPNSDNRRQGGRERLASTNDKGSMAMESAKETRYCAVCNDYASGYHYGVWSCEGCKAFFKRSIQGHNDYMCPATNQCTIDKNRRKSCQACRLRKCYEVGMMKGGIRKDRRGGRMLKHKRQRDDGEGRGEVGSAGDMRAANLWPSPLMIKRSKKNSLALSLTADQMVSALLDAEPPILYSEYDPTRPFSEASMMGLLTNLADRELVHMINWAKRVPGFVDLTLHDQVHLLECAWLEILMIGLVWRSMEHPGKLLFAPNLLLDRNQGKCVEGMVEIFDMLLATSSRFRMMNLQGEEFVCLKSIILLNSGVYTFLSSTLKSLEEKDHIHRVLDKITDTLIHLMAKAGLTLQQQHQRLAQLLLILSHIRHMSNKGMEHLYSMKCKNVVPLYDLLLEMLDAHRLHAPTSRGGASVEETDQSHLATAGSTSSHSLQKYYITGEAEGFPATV
Peroxisome proliferator-activated receptor gamma (Homo sapiens), sequence (P37231 whole entry, looked up): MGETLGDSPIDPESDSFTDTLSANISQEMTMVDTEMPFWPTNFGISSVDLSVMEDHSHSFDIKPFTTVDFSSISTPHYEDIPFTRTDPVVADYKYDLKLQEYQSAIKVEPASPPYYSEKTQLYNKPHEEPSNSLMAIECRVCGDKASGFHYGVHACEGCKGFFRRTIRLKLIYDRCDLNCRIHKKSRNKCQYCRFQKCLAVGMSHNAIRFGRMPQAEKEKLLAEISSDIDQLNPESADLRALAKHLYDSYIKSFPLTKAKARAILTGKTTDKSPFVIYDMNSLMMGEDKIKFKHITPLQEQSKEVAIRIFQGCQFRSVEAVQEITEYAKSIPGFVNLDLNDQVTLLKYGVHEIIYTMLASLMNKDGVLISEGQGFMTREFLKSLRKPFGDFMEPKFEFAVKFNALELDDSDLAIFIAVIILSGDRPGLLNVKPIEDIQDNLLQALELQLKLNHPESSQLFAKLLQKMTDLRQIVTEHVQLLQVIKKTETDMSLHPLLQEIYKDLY

As for `O=C(O)c1cccc(Cl)c1`, the Potency entry in test [1], in [2], in test [11] and in [13] was “inactive” throughout. Moreover, the figures for the activation in test [3], in test [10] and in test [14] were 2.01% (inactive), -1.59% (inactive) and 0.728% (inactive), respectively. Besides, the molecule was classed as inactive in test [4], in [6], in [7], in [8] and in [12]. Moreover, the max response in [5] is 30.4%. For the same molecule, the activity change % (negative = inhibition) in test [9] was 7.72% (inactive).

Consider `Nc1ccc(Cl)c(Cl)c1`, for which the Potency entry in test [1], in test [15], in test [11], in [13], in test [16] and in test [17] was “inactive” in each case. For the same molecule, the result in test [4], in test [6], in test [7] and in test [12] was inactive. In [5], the max response was -10.6%. Moreover, the activation in test [10] is 0.145% (inactive).

Take `C=CC(=O)OCC(C)C`: the Potency result in [1], in test [2], in test [20], in test [13] and in [17] was “inactive” in each case. In addition, the activation in test [18] is -2.2% (inactive); in test [10], 0.0391% (inactive); in test [14], 0.0769% (inactive). In addition, the molecule was classed as inactive in test [19], in test [4], in test [6], in [7] and in [8]. The max response in test [5] is -6.69%. Also, the activity change % (negative = inhibition) in [9] is -1.18% (inactive).

With `Oc1c(Cl)cccc1Cl`, the Potency result in test [1], in test [2], in test [11], in test [13], in [16] and in test [17] was “inactive” in each case. Also, the call in test [4], in test [6], in test [7], in test [8] and in [12] was inactive. Also, the max response in [5] turned out to be 38.7%. For the same molecule, the activity change % (negative = inhibition) in test [9] is -18.9% (inactive). Also, the activation in test [10] is -0.406% (inactive); in test [14], 0.939% (inactive).

As to `CCC/C=N/O`, the Potency result in test [1], in test [2], in test [20], in [15], in test [11] and in test [13] was “inactive” in each case. Besides, the Potency result in [17] was “inactive”. The figures for the activation in [3], in test [18] and in test [14] were 0.311% (inactive), 5.99% (inactive) and -0.464% (inactive), respectively. Moreover, the outcome in test [19], in test [7], in test [8] and in [12] was inactive.

As for `FC(Cl)(Cl)Cl`, the Potency result in [1], in test [20], in [15], in [11], in test [16] and in [17] was “inactive” in each case. For the same molecule, the activation in test [3] was -3.19% (inactive); in [18], 0.534% (inactive); in test [14], -1.34% (inactive). The outcome in test [19], in test [8] and in [12] was inactive. Moreover, in test [9], the activity change % (negative = inhibition) was -7.45% (inactive).

Turning to `S=C1NCCN1`, the Potency entry in test [1], in test [20], in [15] and in test [17] was “inactive” in each case. Also, the molecule was called inactive in [7], in [8] and in test [12]. Further, the activity change % (negative = inhibition) in [9] is -23.2% (inactive) and -6.83% (inactive). For the same molecule, the activation was 0.43% (inactive) and 0.618% (inactive) in test [10]; 4.55% (inactive) and -3.06% (inactive) in test [14].

For `CCOC(=O)CBr`, the Potency result in test [1], in [15], in test [11], in test [13] and in test [16] was “inactive” in each case. Besides, the activation in test [3] is 0.321% (inactive); in test [10] it was -0.133% (inactive); in test [14], -0.43% (inactive). The outcome in test [19], in [4], in test [7], in test [8] and in test [12] was inactive. In addition, the max response in test [5] is -11.7%. Moreover, the activity change % (negative = inhibition) in test [9] is -6.62% (inactive).
